# Measured values: the supplement of paper PMC7724964
# T1: BTN1A1 285-479 SPRY (domain begin residue: 285, domain end residue: 479), Q13410
# T1 chain: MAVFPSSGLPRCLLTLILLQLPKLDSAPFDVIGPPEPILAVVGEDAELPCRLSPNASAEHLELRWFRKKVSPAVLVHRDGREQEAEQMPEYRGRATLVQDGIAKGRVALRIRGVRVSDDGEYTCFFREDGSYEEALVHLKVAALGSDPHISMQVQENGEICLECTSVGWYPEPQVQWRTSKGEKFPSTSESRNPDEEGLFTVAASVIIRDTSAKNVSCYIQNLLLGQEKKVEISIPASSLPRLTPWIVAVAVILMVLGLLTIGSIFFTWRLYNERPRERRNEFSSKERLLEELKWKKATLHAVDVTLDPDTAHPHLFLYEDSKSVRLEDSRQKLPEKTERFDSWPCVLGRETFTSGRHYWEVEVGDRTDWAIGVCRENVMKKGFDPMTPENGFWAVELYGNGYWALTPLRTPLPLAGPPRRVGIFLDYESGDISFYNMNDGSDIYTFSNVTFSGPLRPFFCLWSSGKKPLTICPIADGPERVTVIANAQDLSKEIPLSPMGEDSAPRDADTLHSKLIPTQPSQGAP
# T2: CAPNS1 1-268 EF-hand_8+EF-hand_5 (domain begin residue: 1, domain end residue: 268), P04632
# T2 chain: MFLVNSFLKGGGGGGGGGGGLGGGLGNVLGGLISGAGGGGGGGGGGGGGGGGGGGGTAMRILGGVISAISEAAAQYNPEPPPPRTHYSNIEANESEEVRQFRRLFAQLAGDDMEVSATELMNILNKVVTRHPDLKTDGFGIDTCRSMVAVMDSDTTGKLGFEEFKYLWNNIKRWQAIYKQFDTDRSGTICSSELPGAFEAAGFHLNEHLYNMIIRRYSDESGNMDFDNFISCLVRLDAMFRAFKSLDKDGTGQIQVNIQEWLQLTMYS
# T3: CAPN2 513-700 EF-hand_8 (domain begin residue: 513, domain end residue: 700), P17655
# T3 chain: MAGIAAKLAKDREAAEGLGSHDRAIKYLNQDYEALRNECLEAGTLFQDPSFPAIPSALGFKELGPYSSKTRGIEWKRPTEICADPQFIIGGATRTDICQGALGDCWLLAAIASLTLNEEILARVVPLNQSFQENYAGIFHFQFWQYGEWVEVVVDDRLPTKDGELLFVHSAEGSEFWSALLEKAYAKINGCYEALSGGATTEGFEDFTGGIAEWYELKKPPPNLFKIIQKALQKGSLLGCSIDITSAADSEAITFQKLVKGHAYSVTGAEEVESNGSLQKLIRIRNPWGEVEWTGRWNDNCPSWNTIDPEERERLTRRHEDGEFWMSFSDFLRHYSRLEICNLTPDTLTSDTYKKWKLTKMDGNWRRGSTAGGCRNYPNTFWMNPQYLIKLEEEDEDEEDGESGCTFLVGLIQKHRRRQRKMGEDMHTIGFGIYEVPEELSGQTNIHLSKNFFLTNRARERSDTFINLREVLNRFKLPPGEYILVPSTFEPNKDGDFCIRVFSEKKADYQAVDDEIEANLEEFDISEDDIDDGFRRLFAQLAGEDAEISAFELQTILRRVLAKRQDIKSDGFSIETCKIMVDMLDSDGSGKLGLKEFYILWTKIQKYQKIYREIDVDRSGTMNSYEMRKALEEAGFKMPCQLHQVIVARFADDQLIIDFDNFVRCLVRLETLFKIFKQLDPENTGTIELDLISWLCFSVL
# Columns and labels:
# Test in all cases: phage ELISA signal ratio (GST-PRM binding over GST background); higher = stronger binding of peptide-phage to the PRM
# [1] = target: T1, BTN1A1 285-479 SPRY (domain begin …
# Protocol: (§1)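 Phage-displayed random hexadecapeptides (Cys-free, flanked by invariant Gly linkers, fused to the M13 P8 major coat protein) were selected over 5 rounds against GST-fused human PRM domains. Individual clones from rounds 4-5 were tested by phage ELISA, and positive clones binding the target but not GST were sequenced. Values are the ELISA signal ratio of target over background (GST); the background signal is given separately.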
# [2] = target: CBX3 109-173 Chromo_shadow (domain begin residue: 109, domain end residue: 173), Q13185
# Chain of CBX3 109-173 Chromo_shadow (domain begin residue: 109, domain end residue: 173), Q13185 (Q13185 whole entry): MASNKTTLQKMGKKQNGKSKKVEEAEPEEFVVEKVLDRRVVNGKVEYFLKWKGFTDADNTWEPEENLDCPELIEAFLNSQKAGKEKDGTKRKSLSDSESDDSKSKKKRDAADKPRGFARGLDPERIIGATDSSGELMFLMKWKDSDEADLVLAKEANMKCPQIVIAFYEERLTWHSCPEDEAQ
# Protocol: as §1
# [3] = target: T2, CAPNS1 1-268 EF-hand_8+EF-hand_5 …
# Protocol: as §1
# [4] = target: T3, CAPN2 513-700 EF-hand_8 (domain begin …
# Protocol: as §1
binder,measurement,setting,value
QTWQERQAMMMHMMQW,phage ELISA signal ratio,[1],15.7
LSSLETYKNHGLMFMF,phage ELISA signal ratio,[1],22.5
NWLFLDPDYYNVHWPS,phage ELISA signal ratio,[2],3.29
VDGWWIARSEHLMQMA,phage ELISA signal ratio,[1],11.9
VNAHDMLEHWLYQDMI,phage ELISA signal ratio,[3],28.3
GWWQSREYYMQDLMAS,phage ELISA signal ratio,[1],5.49
DVTWWSERAQATLVMM,phage ELISA signal ratio,[1],12.4
VTVPPWLMEMIMELMQ,phage ELISA signal ratio,[4],5.99
YQQDLVDFLWNDLYAF,phage ELISA signal ratio,[3],22.7
LHSNLEEWLLEDLMMW,phage ELISA signal ratio,[3],18.9
ISESQIAQFVMAWMQQ,phage ELISA signal ratio,[4],22.5
WDAFVNDFMHEWSTFK,phage ELISA signal ratio,[4],26.5
HWIDSWEGFRARVIPS,phage ELISA signal ratio,[2],12.6
WIENWSVSPWDLTNPF,phage ELISA signal ratio,[2],4.99
GGIDWQGVYMKHFEMT,phage ELISA signal ratio,[1],20.6
IQKWMNFDDFATAVFH,phage ELISA signal ratio,[2],11.5
RDPHWQHKQQMQIVLM,phage ELISA signal ratio,[1],11.1
FEQHWMQKQMAVRQIV,phage ELISA signal ratio,[1],13.6
